This is an account of results in the OligoGym collection.
Further: reference of the scale not given here.

In one experiment the target is ANGPTL3. The experiment in a line: pooled miR-30 sensor sort-seq; sequence = guide strand. The note with it: shRNA.
As to TTTGTGATCCATCTATTCGATG, the sensor-assay potency score (higher = more potent) is -1.29.
The same measure, in the same setting: under TTCTTTTATTTGACTATGCTGT stands -0.537; under TAATGTTTGTTGTCTTTCCAGT, -0.418.
TTGAATACTAGTCCTTCTGAGC came in with a sensor-assay potency score (higher = more potent) of -0.706.
The sequence TTTATATGTAGTTCTTCTCAGT came in with a sensor-assay potency score (higher = more potent) of -0.38.
The same measure, in the same setting: then TAGAATTTTTTCTTCTAGGAGG, with -0.766; and TTACATCGTCTAACATAGCAAA, with -1.16.
Same read-out and setting: under TTATAGAGTATAACCTTCCATT stands -0.924; under TCGTCTAACATAGCAAATCTTG, -1.34; under TTGACTTGTAGTTTATATGTAG, 0.386.
On the same count and under the same terms, under TTAATGTCCATGGACTACCTGA stands -0.665.
In turn, TATAACATCACAGTAGACATGA registered a sensor-assay potency score (higher = more potent) of 0.929.

The target in another experiment is ANG. Described as above. The note with it: shRNA.
The sequence AAGACTTGCTTATTCTTAGGTT had a sensor-assay potency score (higher = more potent) of 0.22.
As to TTCACAGTATCTGTCATCCCGG, the sensor-assay potency score (higher = more potent) was -0.736.
On the same count and under the same terms, then TCACAAGCAACAACAACGTTTC, with -0.587; and TAGGTTTTCTCTGTGAGGGTTT, with 0.619.
Still for that read-out and setting: then TGTGTACCTGGAGTTATCCTGA, with 0.329; and TGTACCTGGAGTTATCCTGAGC, with -1.14; and TCTGTGAGGGTTTCCATTCTTG, with -0.487.
On the same count and under the same terms, then TAGCTTGCAAGTGGTGACCTGG, with -0.539; and TTGATGCTGCGCTTGTTGCCAT, with -0.23.
TGCTTTCACAGTATCTGTCATC had a sensor-assay potency score (higher = more potent) of -1.22.
Same read-out and setting: under TTCTTAGGTTTTCTCTGTGAGG stands -0.88; under AATGTGTTGATGTCTTTGCAGG, -1.22; under TTGTTTTCACAGATGGCCTTGA, 0.228.
